PubChem BioAssay (NCI)
This is part of a sample that, as a whole, favours compounds with a hit. Of some 83,000 tested, about 20% had one in any assay.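 Percent growth is the endpoint: 0 to 100 indicates growth inhibition (40 means 60% inhibition), 0 means no net growth, and negative values indicate cell death.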 The source made the active and inactive calls. How the source made its calls: active means growth percent below 10; inactive means the rest.

Tests used:
Test in all cases: NCI-60 one-dose screen, 48 h (100 = growth as untreated, 0 = no growth, -100 = all killed)
Settings in all cases: 10 µM unless noted
RPMI-8226 leukemia = test system: RPMI-8226 leukemia
OVCAR-8 ovarian = test system: OVCAR-8 ovarian
OVCAR-5 ovarian = test system: OVCAR-5 ovarian
OVCAR-4 ovarian = test system: OVCAR-4 ovarian
SK-OV-3 ovarian = test system: SK-OV-3 ovarian
IGROV1 ovarian = test system: IGROV1 ovarian
OVCAR-3 ovarian = test system: OVCAR-3 ovarian
HS 578T breast = test system: HS 578T breast
NCI/ADR-RES ovarian = test system: NCI/ADR-RES ovarian
T-47D breast = test system: T-47D breast

Measured: growth

NC(=O)c1ncn([C@@H]2O[C@H](CO)[C@@H](O)[C@H]2O)n1
inactive: RPMI-8226 leukemia 87.2% | OVCAR-8 ovarian 72.7% | OVCAR-5 ovarian 102% | OVCAR-4 ovarian 92.2% | SK-OV-3 ovarian 96.8% | IGROV1 ovarian 98.9% | OVCAR-3 ovarian 103% | HS 578T breast 113% | NCI/ADR-RES ovarian 88% | T-47D breast 89%

C=C(C[C@](O)(C(=O)/C=C/c1ccc(Cl)cc1)C(=O)OC)c1ccccc1
inactive: OVCAR-8 ovarian 50.2% | OVCAR-5 ovarian 105% | OVCAR-4 ovarian 84.4% | SK-OV-3 ovarian 95.7% | IGROV1 ovarian 81.2% | OVCAR-3 ovarian 61.7% | HS 578T breast 104% | NCI/ADR-RES ovarian 59.2% | T-47D breast 36.2%
active: RPMI-8226 leukemia -20.3%

CCCCCCCCCCSc1ncnc2nc[nH]c12
inactive: RPMI-8226 leukemia 51.4% | OVCAR-8 ovarian 67.5% | OVCAR-5 ovarian 101% | OVCAR-4 ovarian 61.3% | SK-OV-3 ovarian 85% | IGROV1 ovarian 75.1% | OVCAR-3 ovarian 71.1% | HS 578T breast 91.4% | NCI/ADR-RES ovarian 54.5% | T-47D breast 47.9%

CN=C(NC)N/N=C(C)\C=N\NC(=NC)NC
inactive: RPMI-8226 leukemia 127% | OVCAR-8 ovarian 102% | OVCAR-5 ovarian 116% | OVCAR-4 ovarian 112% | SK-OV-3 ovarian 101% | IGROV1 ovarian 112% | OVCAR-3 ovarian 107% | HS 578T breast 102% | NCI/ADR-RES ovarian 107% | T-47D breast 109%

Clc1cc(Cl)c(OCC#CI)cc1Cl
inactive: RPMI-8226 leukemia 15.2% | OVCAR-8 ovarian 72.1% | OVCAR-5 ovarian 101% | OVCAR-4 ovarian 80% | SK-OV-3 ovarian 102% | IGROV1 ovarian 45.3% | HS 578T breast 103% | NCI/ADR-RES ovarian 83.6%
active: OVCAR-3 ovarian -61.5% | T-47D breast 1.86%

C=CC1=C(C(=O)O)N2C(=O)[C@@H](NC(=O)/C(=N\O)c3csc(N)n3)[C@H]2SC1 (stereo in doubt)
inactive: RPMI-8226 leukemia 113% | OVCAR-8 ovarian 102% | OVCAR-5 ovarian 95.7% | OVCAR-4 ovarian 108% | SK-OV-3 ovarian 107% | IGROV1 ovarian 120% | OVCAR-3 ovarian 108% | HS 578T breast 103% | NCI/ADR-RES ovarian 98% | T-47D breast 114%

Cc1cc(O)c2c(c1)C[C@H]1[C@@H]3CC[C@H]4CC(=O)CC[C@]4(C)[C@H]3CC(=O)[C@]21C
inactive: RPMI-8226 leukemia 56.6% | OVCAR-8 ovarian 97.4% | OVCAR-5 ovarian 79.7% | OVCAR-4 ovarian 109% | SK-OV-3 ovarian 114% | IGROV1 ovarian 126% | OVCAR-3 ovarian 98% | HS 578T breast 33% | NCI/ADR-RES ovarian 83.8% | T-47D breast 67.9%

O=C(/C=C/c1cccnc1)NCCCCC1CCCN(C(=O)c2ccccc2)C1 (stereo not given)
inactive: RPMI-8226 leukemia 36.9% | OVCAR-8 ovarian 22% | OVCAR-5 ovarian 96.1% | OVCAR-4 ovarian 89.2% | SK-OV-3 ovarian 91.6% | IGROV1 ovarian 33.8% | OVCAR-3 ovarian 74.7% | HS 578T breast 52.2% | NCI/ADR-RES ovarian 32.1% | T-47D breast 47.3%

Cc1cc(NCCCNc2ccnc3cc(Cl)ccc23)nc(N2CCN(C)CC2)n1
inactive: RPMI-8226 leukemia 38.5% | OVCAR-8 ovarian 77.1% | OVCAR-5 ovarian 86.6% | OVCAR-4 ovarian 59.5% | SK-OV-3 ovarian 106% | IGROV1 ovarian 83.1% | OVCAR-3 ovarian 80% | HS 578T breast 91.9% | NCI/ADR-RES ovarian 107% | T-47D breast 81.4%

COc1ccc(-n2nnc(C(=O)O)c2-c2cc(OC)c(OC)c(OC)c2)cc1
inactive: RPMI-8226 leukemia 99.5% | OVCAR-8 ovarian 100% | OVCAR-5 ovarian 103% | OVCAR-4 ovarian 109% | SK-OV-3 ovarian 99.1% | IGROV1 ovarian 116% | OVCAR-3 ovarian 119% | HS 578T breast 102% | NCI/ADR-RES ovarian 109% | T-47D breast 104%

CCC(C)(C)C(=O)O[C@H]1C[C@@H](C)C=C2C=C[C@H](C)[C@H](CC[C@@H]3C[C@@H](O)CC(=O)O3)[C@H]21
inactive: RPMI-8226 leukemia 62.7% | OVCAR-8 ovarian 48% | OVCAR-5 ovarian 87.1% | OVCAR-4 ovarian 86.6% | SK-OV-3 ovarian 70% | IGROV1 ovarian 28.8% | OVCAR-3 ovarian 85.7% | HS 578T breast 42.4% | NCI/ADR-RES ovarian 25.5% | T-47D breast 92.1%

Nc1ccc(C2=NN(c3ccccc3)C(c3ccc(Cl)cc3)C2)cc1 (stereo not given)
active: RPMI-8226 leukemia -20.1%
inactive: OVCAR-8 ovarian 81.8% | OVCAR-5 ovarian 84.2% | OVCAR-4 ovarian 96.7% | SK-OV-3 ovarian 90.1% | IGROV1 ovarian 94.5% | OVCAR-3 ovarian 51.7% | HS 578T breast 102% | NCI/ADR-RES ovarian 89.6% | T-47D breast 63.8%

N#Cc1cccc(/C=C(/C(=O)c2ccccc2)c2ccccc2)c1
inactive: OVCAR-8 ovarian 20.4% | OVCAR-5 ovarian 80.4% | OVCAR-4 ovarian 50.9% | SK-OV-3 ovarian 110% | IGROV1 ovarian 73.8% | OVCAR-3 ovarian 36.4% | HS 578T breast 55.4% | NCI/ADR-RES ovarian 40.1% | T-47D breast 74.4%
active: RPMI-8226 leukemia -4.62%

O=C1/C(=C/c2ccc3cccc(Cl)c3n2)SC(=S)N1CCc1ccc(O)cc1
inactive: RPMI-8226 leukemia 82.2% | OVCAR-8 ovarian 92.3% | OVCAR-5 ovarian 106% | OVCAR-4 ovarian 96.6% | SK-OV-3 ovarian 93.2% | IGROV1 ovarian 47% | OVCAR-3 ovarian 75.7% | HS 578T breast 73.8% | NCI/ADR-RES ovarian 93% | T-47D breast 65.5%

CCC(C)CC(C)C(=O)c1c(O)ccn(O)c1=O (stereo not given)
active: NCI/ADR-RES ovarian 4.73%
inactive: RPMI-8226 leukemia 11.7% | OVCAR-8 ovarian 17.8% | OVCAR-5 ovarian 72.8% | OVCAR-4 ovarian 30.3% | SK-OV-3 ovarian 65.3% | IGROV1 ovarian 24.2% | OVCAR-3 ovarian 19% | HS 578T breast 62% | T-47D breast 35.5%

COc1cccc(-c2nnc(N)o2)c1
inactive: RPMI-8226 leukemia 109% | OVCAR-8 ovarian 98.7% | OVCAR-5 ovarian 105% | OVCAR-4 ovarian 97.9% | SK-OV-3 ovarian 115% | IGROV1 ovarian 102% | OVCAR-3 ovarian 90.4% | HS 578T breast 101% | NCI/ADR-RES ovarian 102% | T-47D breast 97.7%

Cc1ccc(C(C)C)cc1NC(=O)Nc1ccc([N+](=O)[O-])cc1
inactive: OVCAR-8 ovarian 15.2% | OVCAR-5 ovarian 26.8% | OVCAR-4 ovarian 28.2% | HS 578T breast 14.7%
active: RPMI-8226 leukemia -61.9% | SK-OV-3 ovarian 7.01% | IGROV1 ovarian 6.68% | OVCAR-3 ovarian -21.9% | NCI/ADR-RES ovarian -10.7% | T-47D breast 0.428%

CC(=O)Oc1ccc(C2OC(c3ccc4ccccc4c3OC(C)=O)=NN2C(C)=O)c(OC(C)=O)c1 (stereo not given)
active: OVCAR-8 ovarian 8.13%
inactive: RPMI-8226 leukemia 21.2% | OVCAR-5 ovarian 63.2% | OVCAR-4 ovarian 32.2% | SK-OV-3 ovarian 27.6% | IGROV1 ovarian 20.3% | OVCAR-3 ovarian 18.7% | HS 578T breast 59.7% | NCI/ADR-RES ovarian 11.1% | T-47D breast 25%

O=C(Nc1nc(-c2ccccc2)cs1)c1cc(O)c(O)c(O)c1
inactive: RPMI-8226 leukemia 17.8% | OVCAR-8 ovarian 39% | OVCAR-5 ovarian 89.4% | OVCAR-4 ovarian 44.5% | SK-OV-3 ovarian 70% | IGROV1 ovarian 33.2% | OVCAR-3 ovarian 22.3% | HS 578T breast 73.6% | NCI/ADR-RES ovarian 47% | T-47D breast 31.2%

Clc1nc(Cl)c2ncn(-c3ccccc3)c2n1
inactive: RPMI-8226 leukemia 108% | OVCAR-8 ovarian 51.4% | OVCAR-5 ovarian 102% | OVCAR-4 ovarian 68.9% | SK-OV-3 ovarian 88.4% | OVCAR-3 ovarian 54.9% | HS 578T breast 12.4% | NCI/ADR-RES ovarian 92.6% | T-47D breast 50.6%
active: IGROV1 ovarian -48.8%

CCOC(=O)c1c(NC(=O)C2CCCCC2C(=O)O)sc2c1CCCC2 (stereo not given)
inactive: RPMI-8226 leukemia 105% | OVCAR-8 ovarian 96.7% | OVCAR-5 ovarian 106% | OVCAR-4 ovarian 100% | SK-OV-3 ovarian 97.9% | IGROV1 ovarian 105% | OVCAR-3 ovarian 106% | HS 578T breast 103% | NCI/ADR-RES ovarian 106% | T-47D breast 103%

CCOc1cccc(C2CC(=O)Nc3cc4c(cc32)OCO4)c1 (stereo not given)
inactive: RPMI-8226 leukemia 71.1% | OVCAR-8 ovarian 89% | OVCAR-5 ovarian 109% | OVCAR-4 ovarian 89.9% | SK-OV-3 ovarian 86.6% | IGROV1 ovarian 83.4% | OVCAR-3 ovarian 82.4% | HS 578T breast 91.6% | NCI/ADR-RES ovarian 82.3% | T-47D breast 66.9%

CN(CC(=O)N(Cc1ccc(C2CCCCC2)cc1)c1ccc(C(=O)O)cc1)S(=O)(=O)c1c(F)c(F)c(F)c(F)c1F
inactive: RPMI-8226 leukemia 11.3% | OVCAR-5 ovarian 116% | OVCAR-4 ovarian 83.8% | SK-OV-3 ovarian 106% | HS 578T breast 18.5% | NCI/ADR-RES ovarian 87.7%
active: OVCAR-8 ovarian 6.02% | IGROV1 ovarian -24.8% | OVCAR-3 ovarian -83.1% | T-47D breast -6.87%

COc1ccc2c3c(c(OCCCN(C)C)nc2c1)-c1ccc(Cl)cc1C3=O
inactive: SK-OV-3 ovarian 55.5% | IGROV1 ovarian 30.8% | HS 578T breast 68.7% | T-47D breast 72.7%
active: RPMI-8226 leukemia -17.3% | OVCAR-8 ovarian -38.6% | OVCAR-5 ovarian -43.3% | OVCAR-4 ovarian -8.75% | OVCAR-3 ovarian -46.4% | NCI/ADR-RES ovarian 7.12%

C[N+]1(CCC[N+]2(C)C[C@@H]3[C@H](C2)[C@@H]2C=C[C@H]3C2)CCOCC1 (stereo not given in full)
inactive: RPMI-8226 leukemia 106% | OVCAR-8 ovarian 104% | OVCAR-5 ovarian 88.9% | OVCAR-4 ovarian 112% | SK-OV-3 ovarian 99.3% | IGROV1 ovarian 103% | OVCAR-3 ovarian 116% | HS 578T breast 111% | NCI/ADR-RES ovarian 107% | T-47D breast 109%
